Test results: PubChem BioAssay (NCI)
This is part of a sample that, as a whole, favours compounds with a hit. Of some 83,000 tested, about 20% had one in any assay.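 Compound tested at a single concentration for 48 hours in 96-well plates; a percent growth value below 10 was scored as active.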 Values without a mark were called inactive. Activity calls are given as the source filed them.

Assays:
Experiment in all cases: NCI-60 one-dose screen, 48 h (100 = growth as untreated, 0 = no growth, -100 = all killed)
Settings in all cases: 10 µM unless noted
[1] = test system: NCI-H23 lung
[2] = test system: NCI-H226 lung
[3] = test system: NCI-H322M lung
[4] = test system: HOP-62 NSCLC
[5] = test system: NCI-H460 lung
[6] = test system: HOP-92 NSCLC
[7] = test system: NCI-H522 lung
[8] = test system: A549/ATCC NSCLC
[9] = test system: 786-0 renal
[10] = test system: COLO 205 colon
[11] = test system: DU-145 prostate
[12] = test system: K-562 leukemia
[13] = test system: MALME-3M melanoma
[14] = test system: MDA-MB-231 breast
[15] = test system: RXF 393 renal
[16] = test system: SF-268 CNS
[17] = test system: SF-295 CNS
[18] = test system: SF-539 CNS
[19] = test system: UACC-257 melanoma
[20] = test system: M14 melanoma

Nc1c(C(=O)Nc2ccc(Cl)cc2)cc(-c2nc3ccccc3s2)c(=O)n1NS(=O)(=O)c1ccc(Cl)cc1
growth [1]: 92.7%
growth [2]: 86.4%
growth [3]: 93.8%
growth [4]: 102%
growth [5]: 106%
growth [6]: 96.2%
growth [7]: 91.3%
growth [8]: 104%
growth [9]: 101%
growth [10]: 105%
growth [11]: 107%
growth [12]: 95.7%
growth [13]: 107%
growth [14]: 94.1%
growth [15]: 104%
growth [16]: 96.7%
growth [17]: 98.4%
growth [18]: 102%
growth [19]: 104%
growth [20]: 98.2%

CCCCCCCCCCCC(=O)C(CCCCCCCCCC)C(=O)Nc1ccccc1 (centres undefined)
growth [1]: 95.8%
growth [2]: 97.1%
growth [3]: 90.6%
growth [4]: 96.8%
growth [5]: 111%
growth [6]: 102%
growth [7]: 89.4%
growth [8]: 91.2%
growth [9]: 107%
growth [10]: 108%
growth [11]: 104%
growth [12]: 104%
growth [13]: 105%
growth [14]: 91.2%
growth [15]: 116%
growth [16]: 104%
growth [17]: 102%
growth [18]: 98.2%
growth [19]: 92.9%
growth [20]: 103%

COc1ccc2c(/C=C3/C(=O)NC(=S)NC3C)cc(=O)oc2c1 (centres undefined)
growth [1]: 98.9%
growth [2]: 96.7%
growth [3]: 93.1%
growth [4]: 92.8%
growth [5]: 105%
growth [6]: 93%
growth [7]: 82.3%
growth [8]: 88.9%
growth [9]: 95.8%
growth [10]: 101%
growth [11]: 108%
growth [12]: 98.1%
growth [13]: 99.4%
growth [14]: 103%
growth [15]: 98.4%
growth [16]: 89.4%
growth [17]: 97.9%
growth [18]: 101%
growth [19]: 83.5%
growth [20]: 109%

FCc1nc2nc(Cl)c(Cl)nc2[nH]1
growth [1]: 99.3%
growth [2]: 104%
growth [3]: 113%
growth [4]: 94.8%
growth [5]: 108%
growth [6]: 81.2%
growth [7]: 95.9%
growth [8]: 98.9%
growth [9]: 103%
growth [10]: 109%
growth [11]: 104%
growth [12]: 93%
growth [13]: 97.3%
growth [14]: 128%
growth [15]: 105%
growth [16]: 94.9%
growth [17]: 93.7%
growth [18]: 100%
growth [19]: 99.2%
growth [20]: 107%

CCNC(=S)NNC(=O)c1cc2ccc1CCc1ccc(cc1)CC2
growth [1]: 97.7%
growth [2]: 106%
growth [3]: 95.1%
growth [4]: 101%
growth [5]: 103%
growth [6]: 97.2%
growth [7]: 92.7%
growth [8]: 101%
growth [9]: 106%
growth [10]: 107%
growth [11]: 103%
growth [12]: 100%
growth [13]: 101%
growth [14]: 100%
growth [15]: 109%
growth [16]: 95.4%
growth [17]: 93.2%
growth [18]: 101%
growth [19]: 109%
growth [20]: 95%

CCCCCCCC(=O)Nc1nc2[nH]c(CN3CCN(Cc4cccc(I)c4)CC3)c(CN3CCN(Cc4cccc(I)c4)CC3)c2c(=O)[nH]1
growth [1]: -24.5% (active)
growth [2]: 66.4%
growth [3]: -60% (active)
growth [4]: -88.6% (active)
growth [5]: -75% (active)
growth [6]: -67.3% (active)
growth [7]: -58.8% (active)
growth [8]: -81.6% (active)
growth [9]: -98% (active)
growth [10]: -81.2% (active)
growth [11]: -83.5% (active)
growth [12]: -43.8% (active)
growth [13]: -49.9% (active)
growth [14]: -89.8% (active)
growth [15]: -96.1% (active)
growth [16]: -82.9% (active)
growth [17]: -69.5% (active)
growth [18]: -89.4% (active)
growth [19]: -33% (active)
growth [20]: -56.6% (active)

COc1cc2nc(-c3ccc(C(F)(F)F)cc3)cc(OCCN3CCCC3)c2cc1OC
growth [1]: 80.9%
growth [2]: 82.7%
growth [3]: 88.9%
growth [4]: 83.6%
growth [5]: 68.1%
growth [6]: 60.7%
growth [7]: 95.7%
growth [8]: 93.5%
growth [9]: 76.4%
growth [10]: 77.9%
growth [11]: 84.1%
growth [12]: 47.4%
growth [13]: 85.8%
growth [14]: 74.6%
growth [15]: 65.4%
growth [16]: 81%
growth [17]: 83%
growth [18]: 81.1%
growth [19]: 68.9%
growth [20]: 4.5% (active)

COc1ccc(/C=N/C2=C(C#N)C(c3ccccc3[N+](=O)[O-])c3ccc4ccccc4c3O2)cc1 (centres undefined)
growth [1]: 79%
growth [2]: 70.4%
growth [3]: 90.6%
growth [4]: 103%
growth [5]: 91.4%
growth [6]: 97.1%
growth [7]: 88.1%
growth [8]: 99.8%
growth [9]: 101%
growth [10]: 104%
growth [11]: 100%
growth [12]: 80.2%
growth [13]: 89.8%
growth [14]: 77.7%
growth [15]: 109%
growth [16]: 87.4%
growth [17]: 94.9%
growth [18]: 97.3%
growth [19]: 102%
growth [20]: 90.4%

O=C1/C(=C\c2cn(Cc3ccccc3)c3ccc(Br)cc23)c2ccccc2N1c1c(Cl)cccc1Cl
growth [1]: 96.9%
growth [2]: 91.6%
growth [3]: 96.8%
growth [4]: 98.5%
growth [5]: 107%
growth [6]: 57.1%
growth [7]: 80.7%
growth [8]: 90.5%
growth [9]: 99.2%
growth [10]: 108%
growth [11]: 127%
growth [12]: 109%
growth [13]: 109%
growth [14]: 98%
growth [15]: 101%
growth [16]: 113%
growth [17]: 98.5%
growth [18]: 103%
growth [19]: 102%
growth [20]: 105%

N#Cc1ccc(-c2ccc3c(c2)NC(=O)/C3=C\c2ccc[nH]2)cc1
growth [1]: 36.4%
growth [2]: 58.1%
growth [3]: 70%
growth [4]: 84.4%
growth [5]: 76.2%
growth [6]: 36.4%
growth [7]: 81.8%
growth [8]: 104%
growth [9]: 105%
growth [10]: 93.9%
growth [11]: 106%
growth [12]: 105%
growth [13]: 98%
growth [14]: 45.9%
growth [15]: 67.3%
growth [16]: 96.6%
growth [17]: 95.7%
growth [18]: 101%
growth [19]: 112%
growth [20]: 102%

CCCCOc1ccc(/C=N/Nc2cc(C)nc3ccc(Cl)cc23)cc1
growth [1]: 60%
growth [2]: 88.9%
growth [3]: 51.6%
growth [4]: 27.1%
growth [5]: -62.8% (active)
growth [6]: 68.7%
growth [7]: -25.4% (active)
growth [8]: 10.1%
growth [9]: -80.9% (active)
growth [10]: -66.6% (active)
growth [11]: 3.96% (active)
growth [12]: -21.7% (active)
growth [13]: -77% (active)
growth [14]: -49.5% (active)
growth [15]: -84.2% (active)
growth [16]: 64.9%
growth [17]: -83.6% (active)
growth [18]: -80.5% (active)
growth [19]: 84.1%
growth [20]: -25.2% (active)

O=C(NNc1nc(Cl)nc(N2CCN(C(c3ccccc3)c3ccccc3)CC2)n1)c1ccccc1
growth [1]: -9.53% (active)
growth [2]: 48%
growth [3]: 32%
growth [4]: 47.6%
growth [5]: 86.3%
growth [6]: 52.2%
growth [7]: -68.3% (active)
growth [8]: 98.7%
growth [9]: 70.5%
growth [10]: 24.1%
growth [11]: 46.6%
growth [12]: -38.8% (active)
growth [13]: -14.4% (active)
growth [14]: -54.3% (active)
growth [15]: -47.1% (active)
growth [16]: 63.1%
growth [17]: 92.3%
growth [18]: -33% (active)
growth [19]: -1.56% (active)
growth [20]: 10.5%

FC(F)(F)c1cccc(Oc2ccc(Nc3ncnc4ccc(OCCCN5CCOCC5)cc34)cc2Cl)c1
growth [1]: 76.1%
growth [2]: 84.7%
growth [3]: 37.5%
growth [4]: 62.3%
growth [5]: 14.2%
growth [6]: 41.5%
growth [7]: 35.1%
growth [8]: 49.4%
growth [9]: 44.6%
growth [10]: 47%
growth [11]: 43%
growth [12]: 1.77% (active)
growth [13]: -4.17% (active)
growth [14]: 22.4%
growth [16]: 55.6%
growth [17]: 25.7%
growth [18]: 60.8%
growth [19]: 40.1%
growth [20]: -36% (active)

O=CNc1cc(Cl)cc(Cl)c1
growth [1]: 102%
growth [2]: 102%
growth [3]: 104%
growth [4]: 102%
growth [5]: 104%
growth [6]: 106%
growth [7]: 95.4%
growth [8]: 102%
growth [9]: 104%
growth [10]: 107%
growth [11]: 109%
growth [12]: 97.5%
growth [13]: 103%
growth [14]: 85.6%
growth [15]: 113%
growth [16]: 106%
growth [17]: 102%
growth [18]: 100%
growth [19]: 97.4%
growth [20]: 103%

COc1ccc(/C=C\c2nc3ccccc3s2)cc1OP(=O)(O)O
growth [1]: 43.4%
growth [2]: 66.3%
growth [3]: 59.8%
growth [4]: 49.3%
growth [5]: 20.7%
growth [6]: 90.2%
growth [7]: 12.5%
growth [8]: 42.3%
growth [9]: 64.7%
growth [10]: 112%
growth [11]: 29.1%
growth [12]: 10.4%
growth [13]: 71.3%
growth [14]: 49.2%
growth [15]: 2.73% (active)
growth [16]: 60.2%
growth [17]: 40.8%
growth [18]: -10.2% (active)
growth [19]: 83.1%
growth [20]: 25.5%
